Screening data from PubChem BioAssay.
TRHR ag = agonists of human TRH receptor; P34981; TRHR cells, calcium flux fluo-8, FDSS agonist mode; activation, % at 2 µM; actives 0.18% (n = 360,000); AID 493084
Target sequence (P34981 whole entry, looked up): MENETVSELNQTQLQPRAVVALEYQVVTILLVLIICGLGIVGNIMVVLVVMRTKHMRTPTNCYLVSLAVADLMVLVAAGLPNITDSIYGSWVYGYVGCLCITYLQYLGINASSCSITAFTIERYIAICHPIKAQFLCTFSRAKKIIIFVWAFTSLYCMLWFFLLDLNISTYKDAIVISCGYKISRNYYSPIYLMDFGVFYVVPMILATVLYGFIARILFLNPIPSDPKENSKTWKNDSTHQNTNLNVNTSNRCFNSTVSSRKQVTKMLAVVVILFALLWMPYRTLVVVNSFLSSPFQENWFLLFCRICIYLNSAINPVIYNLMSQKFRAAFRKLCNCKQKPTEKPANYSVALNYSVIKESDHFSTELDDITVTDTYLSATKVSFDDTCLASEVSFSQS
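Agonist-mode FDSS calcium read (Ex 480/Em 530, 1 s cycles) in 1536-well TRHR cells with fluo-8 dye, after 10-cycle baseline and 23 nL compound addition; TRH at EC20 (10 nM final) added afterwards for the enhancer phase.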
D1 ag = agonists of human D1 dopamine receptor | P21728 | HEK293 T-REx D1 cells, calcium flux, agonist mode | activation, % at 2 µM | actives 1% (n = 360,000) | AID 504660
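Tetracycline-induced HEK293 TREx D1 cells, force-coupled to calcium signalling, were dye-loaded with a no-wash calcium kit. Compound was pin-added after a 10 s baseline. Fluorescence was read kinetically at 1 cycle/s for 180 s, with calcium rises flagged as agonism.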
D1 antagonist = human D1 dopamine receptor antagonism | HEK293 TREx D1 cells, calcium flux, dopamine EC80; stronger effect = lower value | activity change, negative = inhibition, % at 10 µM | actives 3.2% (n = 360,000) | AID 504652; in the data active = activity change below about -30%
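Tetracycline-induced HEK293 Trex D1 cells, force-coupled to calcium, dye-loaded; compounds added and read 180 s, then EC80 dopamine added and calcium flux tracked kinetically another 180 s.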
D1 PAM = enhances dopamine response at the human D1 receptor; HEK293 TREx D1 cells, calcium flux, dopamine EC20 potentiation; potentiation, % at 10 µM; actives 0.036% (n = 360,000); AID 504651; in the data active = potentiation above about 30%
TRHR PAM = allosteric enhancers of human TRH receptor | enhancement, % at 2 µM | P34981 | TRHR cells, fluo-8 calcium fluorescence, EC20 TRH enhancement | actives 0.66% (n = 360,000) | AID 493056; in the data active = enhancement above about 30%
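TRHR-expressing cells loaded with fluo-8 calcium dye were read kinetically (ex 480/em 530) during compound addition, then stimulated with an EC20 of TRH (10 nM final). Enhancement of the Gq-mediated intracellular calcium response was scored.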
Of the large screens only hits and unclear results are named; the others gave an inactive call; ! = not active in a repeat. The list is not random: actives were taken first. Their share in the collection is about 4.7%. Rule as the data show it, unless noted: active = activation above about 30%; inactive = the rest.

Cc1ccc(NC(=O)Cc2c(C(=O)O)n(C)c3ccccc23)cc1F	none
Cc1ccc(S(=O)(=O)N2CCC(=O)N(CCOC(=O)Nc3ccccc3C)CC2)cc1	D1 antagonist -31
COc1ccc(CNS(=O)(=O)c2cc(C(=O)Nc3cc(Cl)cc(Cl)c3)ccc2F)cc1	none
O=C(CCNS(=O)(=O)c1ccc(Br)cc1)NC1CCC(O)CC1 (stereo unspecified)	D1 antagonist -31
Cc1ccccc1COC(=O)CCC1=NS(=O)(=O)c2ccccc2N1	none
CCOc1ccc(CC(=O)Nc2cccc(-c3ccc4nnc(C)n4n3)c2)cc1	D1 antagonist -32
Cc1cccc(OC2CCN(Cc3c(C(=O)N4CCCC4)nc4ccccn34)CC2)c1	D1 antagonist -44
CCC1CCC/C1=N\NC(=O)c1ccoc1C (stereo unspecified)	none
CCOC(=O)C(NC(=O)Nc1ccc(Cl)cn1)(Oc1ccccc1)C(F)(F)F (stereo unspecified)	none
COc1ccc(C(=O)NC2CC2)cc1OC1CCN(Cc2ccc(F)c(F)c2)CC1	none
Cc1ccc(CCNS(=O)(=O)c2cc(-c3cc(C)no3)ccc2C)cc1	none
O=C(N/N=C/c1ccncc1)c1cc2c(ccc3ccccc32)o1	D1 antagonist -32.4
CCCCCCN1CC(O)=C(c2ccccc2)C1=N	none
Cc1nc(NC(=O)CN2CCN(c3cccc(Cl)c3)CC2)sc1C(=O)N(C)C	none
COc1ccc(NC(=O)CN2C(=O)CSc3ncccc32)cc1	none
CCOc1ccc(CNC(=O)c2ccc(-c3nc(CSc4ccc(C)cc4)c(C)o3)cc2)cc1	none
COc1ccc(Cn2ccnc2SCC(=O)Nc2cccc(NC(C)=O)c2)cc1	none
O=C(Nc1ccccc1O)c1ccccc1O	none
O=C(Nc1ccccn1)NC1CCS(=O)(=O)C1 (stereo unspecified)	D1 antagonist -34
Cc1nnc(SCCn2c(N3CCN(C)CC3)nc3c2c(=O)[nH]c(=O)n3C)s1	TRHR PAM 41
CCOC(=O)CCCN1C(=O)CCn2nc(-c3cn(C)c4ccccc34)cc21	D1 antagonist -40
Cc1ccc(NC(=O)CN2C(=O)CCn3nc(-c4cccn4C)cc32)cc1	none
NC(=O)c1ccc(SCC(=O)OCC(=O)NCC2CCCCC2)c([N+](=O)[O-])c1	none
CCc1cccc2c(C(=O)C(NCCOC)c3ccccc3)c[nH]c12 (stereo unspecified)	none
COc1cc2nc(CN3CCN(S(=O)(=O)c4c(F)cccc4F)CC3)[nH]c(=O)c2cc1OC	D1 antagonist -32 (no result: D1 PAM)
O=C(O)c1ccccc1-c1ccc(/C=c2\sc3nc4cc(Br)cnc4n3c2=O)o1	none
Brc1ccc(-c2csc(Nc3nc(-c4ccc(Br)cc4)cs3)n2)cc1	D1 antagonist -30
Cc1ccc(-c2ccc(S(=O)(=O)Nc3cccnc3)cc2)cc1	none
Cc1[nH]c(=O)[nH]c(=O)c1S(=O)(=O)N1CCCC(C(=O)NCCc2ccccc2)C1 (stereo unspecified)	none
Nc1cc(S(=O)(=O)Nc2ccccc2Cl)ccc1N1CCOCC1	none
CCC(=O)N1CCc2cc(S(=O)(=O)NCCC(=O)NC(C)c3ccccc3)ccc21 (stereo unspecified)	none
CCCCNC(=O)/C=C/c1ccc(OC)c(Br)c1	D1 antagonist -30
Cc1ccc(CN=c2c([N+](=O)[O-])nn(-c3cccc(C)c3)n2O)cc1	D1 antagonist -47.3
Nc1c(-c2ccc(Cl)cc2)nnn1-c1ccccc1	D1 antagonist -50.4
COc1cc(OC)c(OC)cc1CN1CCCC(C(=O)c2ccc3c(c2)OCO3)C1 (stereo unspecified)	none
Cc1nc2ccccn2c(=O)c1NC(=O)c1ccccc1Cl	none
COc1ccc(OC)c(C2CC(=O)Oc3c2c(=O)n(C)c2ccccc32)c1 (stereo unspecified)	none
O=Cc1ccccc1OCCOc1ccc([N+](=O)[O-])cc1	D1 antagonist -31
CCn1c2ccccc2c2cc(NC(=O)c3ccc(Br)o3)ccc21	none
CC(=O)COc1ccc2cc(-c3ccccc3)c(=O)oc2c1	none
Cc1cc(C)cc(C(=O)N(NC(=O)Nc2ccc(Cl)cc2)C(C)(C)C)c1	D1 antagonist -30
